Test results: PubChem BioAssay (NCATS)
Results filed as inconclusive are left out. Calls of active or inactive are those of the source. Calls come from the whole dose curve; as a rule, active = well fitted inhibition curve with a large enough effect; inconclusive = small, poorly fitted or top-dose-only effect; inactive = flat fitted curve, though single readings scatter.

How the values were obtained:
[1] = test system: CRL-7250; assay: Cytotoxic Profiling of Annotated Libraries Using Quantitative High-Throughput Screening (AID 1296008); conditions: Five cell lines viability, CellTiter-Glo ATP luminescence, 48-72 h; max response: active compounds read low; note: potency is the fitted concentration of half-maximal effect; for max response: % is set by controls: 0 for no effect and ±100 for the full control effect
Outline: (§1)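 Cells exposed to compounds for 48 or 72 hr at 37 degrees Celsius. Viability read as ATP-coupled luminescence with CellTiter-Glo after 10 min at room temperature.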

[2] = test system: KB-3-1; assay: as above; conditions: Five cell lines viability, CellTiter-Glo ATP luminescence, 48-72 h; max response: active compounds read low
Outline: as §1

[3] = test system: NIH3T3; assay: as above; conditions: Five cell lines viability, CellTiter-Glo ATP luminescence, 48-72 h; max response: active compounds read low
Outline: as §1

[4] = test system: HaCat; assay: as above; conditions: Five cell lines viability, CellTiter-Glo ATP luminescence, 48-72 h; max response: active compounds read low
Outline: as §1

[5] = test system: HACAT; assay: qHTS assay to identify novel small-molecules to repurpose for Merkel cell carcinoma treatment (AID 1296009); conditions: MCC and control cell lines, CellTiter-Glo viability, 72 h; at 44.8 µM (top of the series) unless noted
Outline: (§2)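 Cells were treated for 72 hr at 37 degree celsius with compounds in 8- or 11-point dose response. Viability was read by CellTiter-Glo luminescence, normalized to no-cell (cytotoxicity) and DMSO controls.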

[6] = test system: HEK293; assay: Cytotoxic Profiling of Annotated Libraries Using Quantitative High-Throughput Screening (AID 1296008); conditions: Five cell lines viability, CellTiter-Glo ATP luminescence, 48-72 h; max response: active compounds read low; note: potency is the fitted concentration of half-maximal effect; for max response: % is set by controls: 0 for no effect and ±100 for the full control effect
Outline: as §1

[7] = test system: N140; assay: qHTS profiling for inhibitors of Plasmodium falciparum proliferation (AID 504749); note: potency is the fitted concentration of half-maximal effect; conditions: P. falciparum in erythrocytes, SYBR Green DNA, 72 h; series mostly up to 28.7 µM
Outline: (§3)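 P. falciparum-infected erythrocytes (0.3% parasitemia, 2.5% hematocrit) incubated with compound 72 h at 37 C, 5% CO2. Parasite DNA detected by SYBR Green after lysis, overnight at room temperature; normalised to 0.29 uM artemisinin and DMSO.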

[8] = test system: P93_24; assay: as above; conditions: P. falciparum in erythrocytes, SYBR Green DNA, 72 h; series mostly up to 28.7 µM
Outline: as §3

[9] = test system: P94_40; assay: as above; conditions: P. falciparum in erythrocytes, SYBR Green DNA, 72 h; series mostly up to 28.7 µM
Outline: as §3

[10] = test system: PAD; assay: as above; conditions: P. falciparum in erythrocytes, SYBR Green DNA, 72 h; series mostly up to 28.7 µM
Outline: as §3

[11] = test system: PC15; assay: as above; conditions: P. falciparum in erythrocytes, SYBR Green DNA, 72 h; series mostly up to 28.7 µM
Outline: as §3

[12] = test system: PC26; assay: as above; conditions: P. falciparum in erythrocytes, SYBR Green DNA, 72 h; series mostly up to 28.7 µM
Outline: as §3

[13] = test system: PC49; assay: as above; conditions: P. falciparum in erythrocytes, SYBR Green DNA, 72 h; series mostly up to 28.7 µM
Outline: as §3

[14] = test system: SC27B; assay: as above; conditions: P. falciparum in erythrocytes, SYBR Green DNA, 72 h; series mostly up to 28.7 µM
Outline: as §3

[15] = test system: TAB109; assay: as above; conditions: P. falciparum in erythrocytes, SYBR Green DNA, 72 h; series mostly up to 28.7 µM
Outline: as §3

[16] = test system: TAB113; assay: as above; conditions: P. falciparum in erythrocytes, SYBR Green DNA, 72 h; series mostly up to 28.7 µM
Outline: as §3

[17] = test system: TAB165; assay: as above; conditions: P. falciparum in erythrocytes, SYBR Green DNA, 72 h; series mostly up to 28.7 µM
Outline: as §3

[18] = test system: W2; assay: as above; conditions: P. falciparum in erythrocytes, SYBR Green DNA, 72 h; series mostly up to 28.7 µM
Outline: as §3

[19] = test system: CRL-7250; assay: qHTS assay to identify novel small-molecules to repurpose for Merkel cell carcinoma treatment (AID 1296009); conditions: MCC and control cell lines, CellTiter-Glo viability, 72 h; at 44.8 µM (top of the series) unless noted
Outline: as §2

[20] = test system: HEK293T; assay: as above; conditions: MCC and control cell lines, CellTiter-Glo viability, 72 h; at 44.8 µM (top of the series)
Outline: as §2
Note: nearly all actives have a fitted effect of over 60% in size.

COc1ccc2c(C(=O)c3ccc(Cl)cc3)c(C)n(CC(=O)O)c2c1
inactive: max response [1] -9.6% | outcome [2] | max response [3] -34.1%

Oc1ccc([C@H]2CNCc3c2ccc(O)c3O)cc1O
inactive: outcome [4] | max response [2] -14.2% | max response [3] -2.59% | outcome [5]

CC1=C2[C@H]3OC(=O)[C@@H](C)[C@@H]3CC[C@@]2(C)C=CC1=O
inactive: max response [6] -1.89% | outcome [4] | max response [2] 27.1% | max response [3] -1.04% | outcome [5]

CCC(=O)O[C@H]1CC[C@H]2[C@@H]3CCC4=CC(=O)CC[C@]4(C)[C@H]3CC[C@]12C
inactive: Potency [7] | Potency [8] | Potency [9] | Potency [10] | Potency [11] | Potency [12] | Potency [13] | Potency [14] | Potency [15] | Potency [16] | Potency [17] | Potency [18] | outcome [4] | max response [2] -26.4% | max response [3] 0.89% | outcome [5]

Clc1ccc(C(OCCN2CCCCC2)c2ccccc2)cc1 (stereo unspecified)
inactive: max response [4] -5.7% | max response [2] -23.9%

C#C[C@]1(O)C=C[C@H]2[C@@H]3CCC4=CC(=O)CC[C@@H]4[C@H]3CC[C@@]21CC
inactive: max response [1] 0.605% | outcome [4] | max response [2] -9.68% | outcome [5]

N#Cc1nn(-c2c(Cl)cc(C(F)(F)F)cc2Cl)c(N)c1S(=O)C(F)(F)F (stereo unspecified)
inactive: Potency [13] | max response [1] -17% | max response [4] -11.3% | max response [2] -1.94%
active: Potency [7] 7.94 µM | Potency [11] 12.6 µM | Potency [12] 9.53 µM | Potency [14] 5.01 µM | Potency [16] 6.31 µM | Potency [17] 6.31 µM

Oc1ccc2[nH]cc(CCCCN3CC=C(c4ccccc4)CC3)c2c1
inactive: max response [1] 4.19% | outcome [4] | max response [2] 7.3% | outcome [5]
active: Potency [8] 11.2 µM | Potency [12] 13.5 µM | Potency [17] 11.2 µM | Potency [18] 5.36 µM

CC(Cc1ccccc1)NCc1ccccc1Cl (stereo unspecified)
inactive: Potency [11] | Potency [13] | Potency [14] | max response [1] -20.3% | max response [4] -41.8% | max response [2] -8.17% | max response [3] -14.1%
active: Potency [18] 5.36 µM

ClCCCN1CCN(c2cccc(Cl)c2)CC1
inactive: outcome [1] | outcome [4] | outcome [3] | outcome [19] | outcome [5] | outcome [20]

CC(CC(C#N)(c1ccccc1)c1ccccc1)N(C)C (stereo unspecified)
inactive: max response [4] -5.96% | max response [2] -8.06% | max response [3] -12.2%
active: Potency [6] 24.3 µM

NC1(c2ccccc2)CCCCC1
inactive: max response [4] 1.23% | max response [2] 1.89% | max response [3] -27.2%
active: Potency [6] 38.2 µM

Nc1ccc(Cl)cc1C(=O)c1ccccc1F
inactive: max response [1] -4.36% | max response [4] 0.566% | max response [3] 0.255%

CC(CC(C(N)=O)(c1ccccc1)c1ccccc1)N(C)C (stereo unspecified)
inactive: max response [1] -1.58% | max response [4] -10.9% | outcome [3] | outcome [20]

Nc1ccccc1C(=O)OCC(O)CO (stereo unspecified)
inactive: max response [1] 1.8% | max response [3] -1.39% | outcome [20]

COP(=O)(OC)OC=C(Cl)Cl
inactive: Potency [7] | Potency [8] | Potency [9] | Potency [10] | Potency [11] | Potency [12] | Potency [13] | Potency [14] | Potency [15] | Potency [16] | Potency [17] | outcome [1] | max response [4] -7.81% | outcome [3] | outcome [19]
active: Potency [18] 10.7 µM

O=C(N[C@H]1N=C(c2ccccc2F)c2cccc3c2N(CC3)C1=O)c1cc2ccccc2[nH]1
inactive: max response [1] 2.91% | outcome [2] | max response [3] -0.0973%

ClCc1cccc(Cl)c1
inactive: max response [1] -10.5% | max response [4] 1.97% | max response [3] 0.768%

O=C(CCCCl)c1ccc(F)cc1
inactive: max response [1] 0.989% | max response [4] 4.12% | max response [3] -0.659% | outcome [20]

CCS(=O)(=O)C(C)(C)S(=O)(=O)CC
inactive: Potency [7] | Potency [8] | Potency [9] | Potency [10] | Potency [11] | Potency [12] | Potency [13] | Potency [14] | Potency [15] | Potency [16] | Potency [17] | Potency [18] | max response [1] -10.9% | max response [2] 3.51% | max response [3] -2.98%

COc1ccc2c3c1O[C@H]1[C@@H](O)C=C[C@H]4[C@@H](C2)N(C)CC[C@@]341
inactive: max response [2] -15%
active: Potency [6] 33.7 µM

C[C@]12CC[C@H]3[C@@H](CCC4=CC(=O)CC[C@@]43C)[C@@H]1CC[C@@H]2C(=O)O
inactive: outcome [1] | outcome [4] | max response [3] 3.4% | outcome [19] | outcome [5]

CN1CCC(N(Cc2ccccc2)c2ccccc2)CC1
inactive: max response [1] -21.6% | outcome [4] | max response [3] -20.5% | outcome [5]
